Measured values taken from the supplement of paper PMC8728848.
Shown is part of a subset that was picked to be rich in the strongest signals.

Key:
Experiment in all cases: glycan array binding signal (z-score within array); higher = stronger binding
Settings in all cases: glycan notation: IUPAC condensed, linker removed
[1] = target: Fuc(a1-2)Gal(b1-3)GalNAc(a1-3)[Fuc(a1-2)]Gal(b1-4)GlcNAc
Outline: (§1)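 Negative Z-scores can be read as non-binding. The Z-score is calculated within each array and then averaged across arrays of one protein sequence at different concentrations or buffers and across linkers. Arrays, 3228 in all, were curated from the Consortium for Functional Glycomics database and kept only where the protein sequence was available.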

[2] = target: Fuc(a1-2)Gal(b1-3)GalNAc(b1-3)Gal(a1-4)Gal(b1-4)Glc
Outline: as §1

[3] = target: Fuc(a1-2)Gal(b1-3)GlcNAc(b1-2)Man(a1-3)[Fuc(a1-2)Gal(b1-3)GlcNAc(b1-2)Man(a1-6)]Man(b1-4)GlcNAc(b1-4)[Fuc(a1-6)]GlcNAc
Outline: as §1

[4] = target: Fuc(a1-2)Gal(b1-4)GlcNAc(b1-6)GalNAc
Outline: as §1

Fuc(a1-2)Gal6S(b1-4)Glc = target: Fuc(a1-2)Gal6S(b1-4)Glc
Outline: as §1

[5] = target: Fuc(a1-2)[Gal(a1-3)]Gal(b1-4)GlcNAc(b1-3)GalNAc
Outline: as §1

[6] = target: Fuc(a1-3)[Gal(b1-4)]GlcNAc6S
Outline: as §1

Fuc(a1-4)GlcNAc = target: Fuc(a1-4)GlcNAc
Outline: as §1

Gal(a1-3)Gal(b1-3)GlcNAc = target: Gal(a1-3)Gal(b1-3)GlcNAc
Outline: as §1

[7] = target: Gal(a1-3)Gal(b1-4)[Fuc(a1-3)]GlcNAc
Outline: as §1

[8] = target: Gal(a1-3)Gal(b1-4)[Fuc(a1-3)]GlcNAc(b1-2)Man(a1-3)[Gal(a1-3)Gal(b1-4)[Fuc(a1-3)]GlcNAc(b1-2)Man(a1-6)]Man(b1-4)GlcNAc(b1-4)GlcNAc
Outline: as §1

[9] = target: Gal(a1-3)[Gal(a1-4)]Gal(b1-4)GlcNAc
Outline: as §1

Gal(a1-4)Gal(b1-4)Glc = target: Gal(a1-4)Gal(b1-4)Glc
Outline: as §1

Gal(b1-3)Gal = target: Gal(b1-3)Gal
Outline: as §1

[10] = target: Gal(b1-3)GalNAc(b1-3)Gal(a1-4)Gal(b1-4)Glc
Outline: as §1

[11] = target: Gal(b1-3)GalNAc(b1-4)[Neu5Ac(a2-3)]Gal(b1-4)Glc
Outline: as §1

[12] = target: Gal(b1-3)GlcNAc(b1-3)GalNAc
Outline: as §1

[13] = target: Gal(b1-3)[Neu5Ac(a2-6)]GalNAc
Outline: as §1

[14] = target: Gal(b1-3)[Neu5Ac(a2-6)]GlcNAc(b1-4)Gal(b1-4)Glc
Outline: as §1

[15] = target: Gal(b1-3)[Neu5Ac(b2-6)]GalNAc
Outline: as §1

[16] = target: Gal(b1-4)GlcNAc(b1-2)Man(a1-3)[Gal(b1-4)GlcNAc(b1-2)Man(a1-6)]Man(b1-4)GlcNAc(b1-4)GlcNAc
Outline: as §1

[17] = target: Gal(b1-4)GlcNAc(b1-2)Man(a1-6)[GlcNAc(b1-2)Man(a1-3)]Man(b1-4)GlcNAc(b1-4)GlcNAc
Outline: as §1

[18] = target: Gal(b1-4)GlcNAc(b1-3)Gal(b1-4)GlcNAc(b1-3)Gal(b1-4)GlcNAc(b1-3)Gal(b1-4)GlcNAc(b1-3)Gal(b1-4)GlcNAc(b1-3)Gal(b1-4)GlcNAc(b1-2)Man(a1-3)[Gal(b1-4)GlcNAc(b1-3)Gal(b1-4)GlcNAc(b1-3)Gal(b1-4)GlcNAc(b1-3)Gal(b1-4)GlcNAc(b1-3)Gal(b1-4)GlcNAc(b1-3)Gal(b1-4)GlcNAc(b1-2)Man(a1-6)]Man(b1-4)GlcNAc(b1-4)GlcNAc
Outline: as §1

[19] = target: Gal(b1-4)GlcNAc(b1-3)[Gal(b1-4)GlcNAc(b1-6)]Gal(b1-4)GlcNAc
Outline: as §1

[20] = target: Gal(b1-4)GlcNAc(b1-6)GalNAc
Outline: as §1

Gal(b1-6)Gal = target: Gal(b1-6)Gal
Outline: as §1

[21] = target: Gal3S(b1-3)[Fuc(a1-4)]GlcNAc
Outline: as §1

Gal3S4S(b1-4)GlcNAc = target: Gal3S4S(b1-4)GlcNAc
Outline: as §1

Gal3S6S(b1-4)GlcNAc = target: Gal3S6S(b1-4)GlcNAc
Outline: as §1

Gal6P(b1-4)GlcNAc = target: Gal6P(b1-4)GlcNAc
Outline: as §1

B1: DCIR1 (Mus musculus), Q9QZ15 (protein)
chain: MASEITYAEVKFKNESNSLHTYSESPAAPREKPIRDLRKPGSPSLLLTSLMLLLLLLAITFLVAFIIYFQKYSQLLEEKKAAKNIMHNELNCTKSVSPMEDKVWSCCPKDWRLFGSHCYLVPTVSSSASWNKSEENCSRMGAHLVVIQSQEEQDFITGILDTHAAYFIGLWDTGHRQWQWVDQTPYEESITFWHNGEPSSGNEKCATIIYRWKTGWGWNDISCSLKQKSVCQMKKINL
**Q.** With B1 as the binder, how does the “glycan array binding signal (z-score)” value [1] read?
**A.** 0.031

**Q.** And the “glycan array binding signal (z-score)” value [2]?
**A.** 3.31

**Q.** What about the “glycan array binding signal (z-score)” value [3] of the same binder?
**A.** 3.05

**Q.** And the “glycan array binding signal (z-score)” value [4]?
**A.** 3.97

**Q.** What about the “glycan array binding signal (z-score)” value (Fuc(a1-2)Gal6S(b1-4)Glc) of the same binder?
**A.** 1.87

**Q.** What about the “glycan array binding signal (z-score)” value [5] of the same binder?
**A.** -0.604

**Q.** What about the “glycan array binding signal (z-score)” value [6] of the same binder?
**A.** 1.43

**Q.** What about the “glycan array binding signal (z-score)” value (Fuc(a1-4)GlcNAc) of the same binder?
**A.** -0.807

**Q.** What about the “glycan array binding signal (z-score)” value (Gal(a1-3)Gal(b1-3)GlcNAc) of the same binder?
**A.** 7.14

**Q.** What about the “glycan array binding signal (z-score)” value [7] of the same binder?
**A.** -0.171

**Q.** And the “glycan array binding signal (z-score)” value [8]?
**A.** 2.31

**Q.** And the “glycan array binding signal (z-score)” value [9]?
**A.** 3.21

**Q.** And the “glycan array binding signal (z-score)” value (Gal(a1-4)Gal(b1-4)Glc)?
**A.** 0.74

**Q.** What about the “glycan array binding signal (z-score)” value (Gal(b1-3)Gal) of the same binder?
**A.** -0.894

**Q.** And the “glycan array binding signal (z-score)” value [10]?
**A.** 0.592

**Q.** What about the “glycan array binding signal (z-score)” value [11] of the same binder?
**A.** 2.65

**Q.** And the “glycan array binding signal (z-score)” value [12]?
**A.** -0.841

**Q.** What about the “glycan array binding signal (z-score)” value [13] of the same binder?
**A.** -0.767

**Q.** And the “glycan array binding signal (z-score)” value [14]?
**A.** 3.38

**Q.** What about the “glycan array binding signal (z-score)” value [15] of the same binder?
**A.** -0.696

**Q.** And the “glycan array binding signal (z-score)” value [16]?
**A.** -0.217

**Q.** And the “glycan array binding signal (z-score)” value [17]?
**A.** 0.904

**Q.** And the “glycan array binding signal (z-score)” value [18]?
**A.** -0.907

**Q.** And the “glycan array binding signal (z-score)” value [19]?
**A.** -0.693

**Q.** What about the “glycan array binding signal (z-score)” value [20] of the same binder?
**A.** 1.01

**Q.** What about the “glycan array binding signal (z-score)” value (Gal(b1-6)Gal) of the same binder?
**A.** -0.786

**Q.** What about the “glycan array binding signal (z-score)” value [21] of the same binder?
**A.** -0.369

**Q.** What about the “glycan array binding signal (z-score)” value (Gal3S4S(b1-4)GlcNAc) of the same binder?
**A.** -0.376

**Q.** And the “glycan array binding signal (z-score)” value (Gal3S6S(b1-4)GlcNAc)?
**A.** 0.218

**Q.** And the “glycan array binding signal (z-score)” value (Gal6P(b1-4)GlcNAc)?
**A.** -0.489
